Laboratory results taken from PubChem BioAssay.
Calls of active or inactive are those of the source. Unless noted, the rule behind the calls is not given here.

What was measured:
[1] = HepG2 liver cancer cell viability effects, profiling panel, resazurin fluorescence, 24 h, PK04 Diversity Set (AID 1172); conditions: higher = more signal; note: test concentration not given here
[2] = basal S. cerevisiae growth modulation, no modifier, primary screen, OD600, strain BY4716, 24 h, basal condition (AID 1173); conditions: OD600, 24 h, higher = more signal, called active from +8 up or from −8 down
[3] = MM1S myeloma cell viability, profiling panel, resazurin fluorescence, basal, 24 h, PK04 Diversity Set (AID 1174); conditions: higher = more signal, called active from +8 up or from −8 down;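 note: MM1S multiple myeloma cell line; test concentration not given here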
[4] = target: Dihydroorotate dehydrogenase (quinone), mitochondrial (Plasmodium falciparum (isolate 3D7)) (UniProt Q08210); experiment: PfDHODH enzyme inhibitors, primary screen, biochemical, C-terminal His tag, absorbance 600 nm (AID 1175); conditions: DCIP absorbance 600 nm, higher = more signal, called active from +8 up or from −8 down;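 note: recombinant parasite enzyme with a five histidine tag at its C terminus; test concentration not given here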
[5] = P. aeruginosa biofilm formation inhibitors, primary screen, strain PAO1, LB-PBS medium, absorbance 600 nm (AID 1176); note: test concentration not given here; conditions: P. aeruginosa PAO1 growth/biofilm, A600, 12 h; higher = more signal
[6] = S. cerevisiae RM11-1a growth modifiers, primary screen, strain RM11-1a, OD600, basal, 24 h (AID 1177); conditions: OD600, 24 h, higher = more signal, called active from +8 up or from −8 down;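 note: cultures grown under basal conditions with no added stressor; test concentration not given here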
[7] = E. coli acrAB mutant growth effects, primary screen, E. coli filamentation inducers, strain DRC39, OD650, 24 h (AID 1178); conditions: higher = more signal, called active from +8 up or from −8 down;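 note: growth measured as culture turbidity by optical density at 650 nm; test concentration not given here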
[8] = E. coli acrAB mutant growth effects, primary screen, E. coli filamentation inducers, strain DRC39, OD650, 48 h (AID 1179);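 note: screen aims at cell division blockers that make cells filament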; conditions: E. coli DRC39 delta-acrAB growth, higher = more signal, called active from +8 up or from −8 down
[9] = RPMI8226 myeloma cell viability, profiling panel, resazurin fluorescence, basal, 24 h, PK04 Diversity Set (AID 1180); conditions: higher = more signal;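 note: RPMI8826 multiple myeloma cell line at 5000 cells per well; test concentration not given here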
[10] = target: E3 ubiquitin-protein ligase XIAP (Homo sapiens) (UniProt P98170); experiment: XIAP binders, primary screen, biophysical, small-molecule microarray, fluorescence 635 nm (AID 1181); conditions: small-molecule microarray binding, higher = more signal;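 note: score merges 667 nm emission and signal to noise over triplicate slides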
E3 ubiquitin-protein ligase XIAP (Homo sapiens), sequence (P98170 whole entry, looked up): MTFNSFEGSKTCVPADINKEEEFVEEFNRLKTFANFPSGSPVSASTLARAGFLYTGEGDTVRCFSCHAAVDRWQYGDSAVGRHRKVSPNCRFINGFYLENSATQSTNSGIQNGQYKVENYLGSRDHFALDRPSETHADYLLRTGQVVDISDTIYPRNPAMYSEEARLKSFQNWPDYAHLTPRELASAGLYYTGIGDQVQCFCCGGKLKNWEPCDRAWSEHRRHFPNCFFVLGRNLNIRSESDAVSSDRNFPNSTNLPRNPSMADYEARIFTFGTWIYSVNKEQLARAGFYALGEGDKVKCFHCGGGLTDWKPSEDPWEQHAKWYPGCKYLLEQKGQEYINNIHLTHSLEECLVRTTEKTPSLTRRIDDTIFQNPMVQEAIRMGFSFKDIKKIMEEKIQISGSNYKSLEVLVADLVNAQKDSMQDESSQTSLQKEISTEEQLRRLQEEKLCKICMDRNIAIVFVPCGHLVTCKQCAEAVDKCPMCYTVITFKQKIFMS

Dihydroorotate dehydrogenase (quinone), mitochondrial (Plasmodium falciparum (isolate 3D7)), sequence (Q08210 whole entry, looked up): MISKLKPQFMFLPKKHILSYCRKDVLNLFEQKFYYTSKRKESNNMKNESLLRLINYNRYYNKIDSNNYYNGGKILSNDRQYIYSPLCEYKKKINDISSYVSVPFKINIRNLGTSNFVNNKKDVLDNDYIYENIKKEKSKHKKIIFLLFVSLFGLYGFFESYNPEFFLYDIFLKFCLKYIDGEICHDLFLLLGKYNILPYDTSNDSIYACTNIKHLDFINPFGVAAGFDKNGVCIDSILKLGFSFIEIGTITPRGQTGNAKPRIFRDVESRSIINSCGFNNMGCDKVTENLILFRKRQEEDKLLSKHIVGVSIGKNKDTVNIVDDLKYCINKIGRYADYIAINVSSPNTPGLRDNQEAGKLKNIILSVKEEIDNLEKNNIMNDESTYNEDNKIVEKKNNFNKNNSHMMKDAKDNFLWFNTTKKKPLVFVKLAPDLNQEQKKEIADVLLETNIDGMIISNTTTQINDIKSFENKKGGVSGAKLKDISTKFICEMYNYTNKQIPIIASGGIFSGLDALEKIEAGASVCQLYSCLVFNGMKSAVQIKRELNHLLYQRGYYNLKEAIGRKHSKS

Structure (SMILES)	z-score [1]	z-score [2]	z-score [3]	composite z-score [4]	z-score [5]	z-score [6]	z-score [7]	z-score [8]	z-score [9]	composite z-score [10]
C[C@H]1NC(=O)[C@H](Cc2ccccc2)NC(=O)[C@@]23C(=O)N[C@@H](Cc4ccccc4)C2[C@H](C)[C@@]2(C)O[C@H]2C3/C=C/C/C=C\CNC1=O (stereo not given in full)	-0.23	0.0145 (inactive)	0.557 (inactive)	0.742 (inactive)	-0.246 (inactive)	1.16 (inactive)	1.32 (inactive)	0.64 (inactive)	1.07	-0.173
C=CCNC(=O)[C@@H]1[C@H]2C(=O)O[C@H](c3ccccc3)[C@H](c3ccccc3)N2[C@H](c2ccc(OCCO)cc2)[C@@]12C(=O)Nc1ccccc12	0.61	-1.67 (inactive)	-0.0761 (inactive)	-2.04 (inactive)	3.15 (inactive)	-0.412 (inactive)	1.34 (inactive)	0.548 (inactive)	-0.0855	0.0192
COC(=O)[C@@]1(Cc2ccccc2)[C@H]2c3cc(C(=O)N(C)C)n(Cc4c(-c5ccccc5)noc4C)c3C[C@H]2CN1C(=O)c1ccccc1	-1.19	1.56 (inactive)	-2.41 (inactive)	-0.403 (inactive)	1.98 (inactive)	0.337 (inactive)	-0.539 (inactive)	-0.971 (inactive)	-2.93	0.424
COC(=O)C[C@@H]1C[C@H](C)[C@]2(O1)C(=O)N(Cc1ccccc1)c1ccc(NC(C)=O)cc12	-0.873	-1.15 (inactive)	-1.19 (inactive)	0.281 (inactive)	-0.0582 (inactive)	0.0057 (inactive)	-0.768 (inactive)	-1.33 (inactive)	-0.888	0.123
O=C(CS)NCCCCCCNC(=O)[C@@H]1C[C@@H]2C(=O)N3CCC[C@H]3C(=O)N2[C@@H]1c1ccc(O)cc1	-0.564	0.784 (inactive)	0.357 (inactive)	0.586 (inactive)	-0.158 (inactive)	1.24 (inactive)	-0.0727 (inactive)	-0.313 (inactive)	-0.449	0.0153
CCOC(=O)C1=CCC(C(C)(C)C)N(S(=O)(=O)c2ccc(C)cc2)C1 (stereo not given)	-0.462	0.586 (inactive)	-0.0359 (inactive)	0.406 (inactive)	-0.321 (inactive)	1.29 (inactive)	-0.021 (inactive)	-0.52 (inactive)	-0.719	-0.0476
O=C1OCC=C[C@H]2OC34C=CCN(c5ccc(Cl)cc5)C(=O)[C@H]3N(CCCCCCO)C(=O)[C@@H]4[C@@H]12 (stereo not given in full)	0.82	-0.69 (inactive)	0.975 (inactive)	-1.47 (inactive)	-0.497 (inactive)	-0.146 (inactive)	0.571 (inactive)	0.916 (inactive)	1.01	-0.138
Cc1c(NC(=O)CC#N)c(=O)n(-c2ccccc2)n1C	1.02	-0.267 (inactive)	1.07 (inactive)	-0.544 (inactive)	0.531 (inactive)	-1.25 (inactive)	1.37 (inactive)	1.47 (inactive)	0.526	0.0345
C=CC[C@@]1(C(=O)N2CCOCC2)N=C(c2ccc(OCCCO)cc2)O[C@@H]1c1ccccc1N=[N+]=[N-]	-0.268	-1.24 (inactive)	-1.64 (inactive)	0.443 (inactive)	-0.236 (inactive)	0.367 (inactive)	0.992 (inactive)	0.123 (inactive)	-1.33	0.117
COC(=O)[C@@]1(Cc2ccc(F)cc2)[C@H]2c3cc(C(=O)N(C)C)n(CCc4ccccn4)c3C[C@H]2CN1C(=O)c1ccccc1	0.244	0.676 (inactive)	-0.309 (inactive)	-0.804 (inactive)	0.0944 (inactive)	-0.182 (inactive)	0.2 (inactive)	-1.02 (inactive)	0.357	0.254
O=C1[C@]2(CO)C=C(Br)[C@@H](C[C@@H]2c2ccccc2)[C@@]12CO2	1.09	-4.57 (inactive)	-0.0768 (inactive)	-0.172 (inactive)	-0.884 (inactive)	0.184 (inactive)	0.613 (inactive)	0.585 (inactive)	-0.333	-0.102
C=C[C@H](COC(C)=O)N(Cc1ccc(OC(C)=O)c(OC)c1)S(=O)(=O)c1ccc(Br)cc1	0.203	-0.533 (inactive)	0.427 (inactive)	-1.24 (inactive)	-0.152 (inactive)	0.318 (inactive)	1.65 (inactive)	2.5 (inactive)	0.798	-0.162
[N-]=[N+]=NCc1ccccc1C[C@@]1(C(=O)NCC(O)CO)N=C(c2ccc(OCCCO)cc2)O[C@@H]1c1ccccc1CN=[N+]=[N-] (stereo not given in full)	0.376	-0.247 (inactive)	-1.3 (inactive)	0.34 (inactive)	2.33 (inactive)	0.0651 (inactive)	0.322 (inactive)	-0.0665 (inactive)	-1.03	-0.377
CCCN1C(=O)[C@@]2(CCC(=O)OC(C)(C)C)N=C(c3ccc(OCCCO)cc3)O[C@H]2c2ccccc21	0.803	-1 (inactive)	-1.86 (inactive)	-0.0393 (inactive)	0.717 (inactive)	0.992 (inactive)	0.923 (inactive)	0.178 (inactive)	-3.16	0.0223
O=C1O[C@H](c2ccccc2)[C@H](c2ccccc2)N2[C@H]1[C@@H](C(=O)NC[C@H](O)c1ccccc1)[C@]1(C(=O)Nc3ccc(C#CCCO)cc31)[C@H]2c1ccc(O)cc1	-0.0297	0.047 (inactive)	-0.0226 (inactive)	-1.4 (inactive)	0.432 (inactive)	0.117 (inactive)	-0.568 (inactive)	-0.982 (inactive)	-0.186	0.133
[N-]=[N+]=NCc1ccccc1[C@@H]1OC(c2ccc(OCCCO)cc2)=N[C@]1(Cc1ccccc1)C(=O)N1CCCCC1	-0.596	-1.11 (inactive)	-1.3 (inactive)	0.678 (inactive)	-0.621 (inactive)	1.48 (inactive)	0.775 (inactive)	0.345 (inactive)	-0.94	-0.257
COC(=O)C[C@H]1O[C@]2(C(=O)N(Cc3ccccc3)c3ccc(NC(C)=O)cc32)[C@@H](C)[C@@H]1[Si](C)(C)c1ccc(OC)cc1	-1.11	0.457 (inactive)	-1.33 (inactive)	1.45 (inactive)	-0.602 (inactive)	0.952 (inactive)	-0.871 (inactive)	-0.69 (inactive)	-0.681	-0.227
COCCOC(=O)N1C(=O)[C@@]2(c3cc(C#CCC(C(=O)OC)C(=O)OC)ccc31)[C@H](c1ccccc1OCCO)N1[C@H](c3ccccc3)[C@H](c3ccccc3)OC(=O)[C@H]1[C@@H]2C(N)=O	-0.592	0.9 (inactive)	-9.3 (active)	0.47 (inactive)	0.774 (inactive)	1.97 (inactive)	0.116 (inactive)	0.857 (inactive)	-7.24	-0.0874
COc1ccc(C#Cc2ccc3c(c2)[C@]2(C(=O)N3)[C@H](C(=O)NC[C@H](O)c3ccccc3)[C@H]3C(=O)O[C@H](c4ccccc4)[C@H](c4ccccc4)N3[C@@H]2c2ccc(OCCO)cc2)cc1	-1.07	2.22 (inactive)	-1.16 (inactive)	-0.0157 (inactive)	2.55 (inactive)	2.97 (inactive)	-0.34 (inactive)	-0.151 (inactive)	-1.47	-0.125
C=CCNC(=O)[C@H]1[C@@H]2C(=O)O[C@@H](c3ccccc3)[C@@H](c3ccccc3)N2[C@@H](c2ccc(O)cc2)[C@]12C(=O)N(C(=O)OCCOC)c1ccc(C#CCCO)cc12	-0.37	-0.385 (inactive)	0.695 (inactive)	1.12 (inactive)	0.104 (inactive)	0.681 (inactive)	0.261 (inactive)	0.69 (inactive)	0.665	-0.272
COCCOC(=O)N1C(=O)[C@@]2(c3ccccc31)[C@H](C(=O)NC[C@H](O)c1ccccc1)[C@H]1C(=O)O[C@H](c3ccccc3)[C@H](c3ccccc3)N1[C@@H]2c1ccc(OCCO)cc1	1.09	1.42 (inactive)	-1.04 (inactive)	-0.0923 (inactive)	2.36 (inactive)	1.61 (inactive)	0.649 (inactive)	-0.559 (inactive)	-0.744	-0.156
CC(C)NC(=O)[C@@H]1c2ccccc2C(=O)N(Cc2ccccc2Cl)[C@H]1c1ccc(CO)cc1	1.6	-0.197 (inactive)	-0.27 (inactive)	0.233 (inactive)	0.183 (inactive)	0.358 (inactive)	0.696 (inactive)	0.661 (inactive)	0.131	0.103
CC(C)CNC(=O)[C@@H]1c2ccccc2C(=O)N(Cc2cc(C(F)(F)F)cc(C(F)(F)F)c2)[C@H]1c1ccc(CO)cc1	-1.16	0.578 (inactive)	0.889 (inactive)	-0.697 (inactive)	-0.171 (inactive)	0.927 (inactive)	0.898 (inactive)	0.343 (inactive)	1.29	-0.198
Cc1ccc(S[C@]2(C(=O)NCCN3CCOCC3)CC(=O)N(Cc3cc(C(F)(F)F)cc(C(F)(F)F)c3)[C@@H]2c2ccc(CO)cc2I)cc1	1.21	-5.83 (inactive)	-2.06 (inactive)	-0.483 (inactive)	-0.407 (inactive)	-2.09 (inactive)	0.106 (inactive)	1.09 (inactive)	-2.33	-0.419
C=C[C@@H](COC(C)=O)N(Cc1ccc([N+](=O)[O-])cc1)S(=O)(=O)c1ccc(Br)cc1	0.835	-0.367 (inactive)	0.417 (inactive)	-1.01 (inactive)	-0.801 (inactive)	1.19 (inactive)	1.01 (inactive)	0.469 (inactive)	1.49	0.0345
